# Laboratory results taken from paper PMC4336329 (PLoS ONE, 2015).
# In all, about 310,000 compounds went through this assay and about 14,000 (4.5%) showed an effect of 50% or more. The effect is printed as a negative number. The sample as a whole holds a higher share of strong results than the screen did.
# Target: human ether-à-go-go-related gene (hERG) potassium channel (human, UniProt Q12809)
# Assay: primary screen, population patch clamp on CHO cells stably expressing hERG; higher = less effect of the substance
# 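Also: peak tail current of the secondary pulse compared with the same well before compound.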
# Sequence of human ether-à-go-go-related gene (hERG) potassium channel (Q12809 whole entry, looked up): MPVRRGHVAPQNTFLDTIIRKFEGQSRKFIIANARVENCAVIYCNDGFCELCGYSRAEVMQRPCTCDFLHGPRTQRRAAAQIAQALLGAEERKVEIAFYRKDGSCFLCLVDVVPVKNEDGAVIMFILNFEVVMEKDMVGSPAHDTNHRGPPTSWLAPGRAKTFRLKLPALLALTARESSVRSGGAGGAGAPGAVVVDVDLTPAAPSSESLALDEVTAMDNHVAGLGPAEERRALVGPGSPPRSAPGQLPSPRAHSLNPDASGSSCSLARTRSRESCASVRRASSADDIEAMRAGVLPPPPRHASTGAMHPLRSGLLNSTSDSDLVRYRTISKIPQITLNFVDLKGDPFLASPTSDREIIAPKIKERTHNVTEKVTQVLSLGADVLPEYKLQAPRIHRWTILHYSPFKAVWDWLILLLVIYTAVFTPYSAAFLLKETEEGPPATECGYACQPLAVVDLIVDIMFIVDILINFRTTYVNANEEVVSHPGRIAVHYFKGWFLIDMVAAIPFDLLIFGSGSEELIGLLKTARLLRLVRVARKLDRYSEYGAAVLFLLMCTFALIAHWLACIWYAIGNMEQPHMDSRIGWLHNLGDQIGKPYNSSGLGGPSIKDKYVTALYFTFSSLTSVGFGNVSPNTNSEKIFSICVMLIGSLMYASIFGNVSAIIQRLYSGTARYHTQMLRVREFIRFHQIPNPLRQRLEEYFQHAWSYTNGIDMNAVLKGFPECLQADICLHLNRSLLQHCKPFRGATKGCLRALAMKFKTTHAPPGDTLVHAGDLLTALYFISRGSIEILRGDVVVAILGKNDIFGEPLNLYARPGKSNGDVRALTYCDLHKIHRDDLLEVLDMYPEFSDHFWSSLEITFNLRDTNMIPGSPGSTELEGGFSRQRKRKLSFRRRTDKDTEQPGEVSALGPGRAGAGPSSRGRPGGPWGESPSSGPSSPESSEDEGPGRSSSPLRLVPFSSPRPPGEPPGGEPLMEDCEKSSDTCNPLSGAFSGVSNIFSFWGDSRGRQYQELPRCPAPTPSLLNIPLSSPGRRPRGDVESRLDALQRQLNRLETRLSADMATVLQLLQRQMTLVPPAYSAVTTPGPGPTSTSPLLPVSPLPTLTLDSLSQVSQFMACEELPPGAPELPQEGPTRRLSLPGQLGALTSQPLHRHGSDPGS
row,Compound,"hERG current change (%, negative = inhibition) at 10uM [%]"
1,Cc1cc(Cl)c(OCCOCCN2CCNCC2)c(Cl)c1.O=C(O)C(=O)O,-7.47
2,O=C(c1c[nH]c2ccccc12)N1CCN(Cc2ccccc2)CC1,-13.5
3,COC(=O)c1[nH]c2ccc(Br)cc2c1NC(=O)CN1CCCc2ccccc21,-4.4
4,CCOC(=O)/C(C#N)=C/c1ccc(OC(=O)c2ccccn2)cc1,-5.99
5,COc1cc(CNC2CCCC2)cc(Cl)c1OCc1ccccc1Cl.Cl,-30
6,CCOC(=O)c1sc2nc(CC(=O)OC)nc(NCc3ccc(Cl)cc3)c2c1C,-7.35
7,O=C(COc1ccc(C(=O)O)cc1)Nc1cccc(C(F)(F)F)c1,22.5
8,Cc1cc(C)cc(OC(=O)CCN2C(=O)c3ccccc3C2=O)c1,-3.19
9,CCOC(=O)c1ccc(S(=O)(=O)N2CCN(C(=O)c3cc(=O)c4ccccc4o3)CC2)cc1,-38.2
10,O=C(NCCN1CCOCC1)c1ccc2c(c1)ncn2C1CCCC1,-6.39
11,Cc1cccn2c(=O)c3cc(C(=O)NCC(C)C)sc3nc12,-3.21
12,Cc1nn(Cc2ccccc2)c(=O)n1N(C)c1ncc(C(F)(F)F)cc1Cl,-7.74
13,COCC(=O)N(CCc1ccc(OC)c(OC)c1)Cc1nc2ccccc2c(=O)[nH]1,-8.28
14,C=CCn1cnc2c(sc3nc(C)cc(C)c32)c1=O,-6.75
15,COc1ccc(OC)c(NC(=O)COc2ccc(S(=O)(=O)N3CCCC3)cc2)c1,-23.4
16,CCOc1ccc(NC(=O)CN(C)S(=O)(=O)c2ccc(-c3ccc(=O)[nH]n3)s2)cc1,2.54
17,O=C1Cc2ccccc2C(=O)N1Cc1cccc(Cl)c1,11.5
18,CC(Nc1ccccc1)c1cccnc1 (centres unmarked),-49.1
19,O=C(CCN1C(=O)[C@@H]2Cc3ccccc3CN2C1=O)NCc1ccccc1,-12
20,CCN(CC)CCN(C)Cc1nc(C(c2ccccc2)c2ccccc2)no1,-57.7
21,COc1ccc(-c2oc3ncn(CCN4CCOCC4)c(=N)c3c2-c2ccc(OC)cc2)cc1,-70.3
22,O=c1[nH]c(=O)n(CCc2ccccc2)c(O)c1C=NCCCn1ccnc1,-2.66
23,CCc1ccc2[nH]c(=O)c(CN(Cc3ccccc3)C(=O)Nc3ccccc3OC)cc2c1,4.2
24,Cl.OC(COc1ccc(Cl)cc1)CN1CCCCC1 (centres unmarked),-61.9

row,Compound,"hERG current change (%, negative = inhibition) at 10uM [%]"
1,O=C(NCC1CCCO1)c1cccc(Oc2ccc([N+](=O)[O-])cc2Cl)c1 (centres unmarked),-72.6
2,O=C(CN1C(=O)NC2(CCCC2)C1=O)N1CCN(c2cccc(C(F)(F)F)c2)CC1,-24.5
3,CC(=O)N1CCN(Cc2nc3cc(NC(=O)COc4cccc(C)c4)ccc3n2C)CC1.Cl,-15.3
4,O=C(c1ccc(Cl)cc1)N1CCN(S(=O)(=O)/C=C/c2ccccc2)CC1,-54.8
5,Cc1cc(C)cc(OCC(=O)N2N=C(C(F)(F)F)CC2(O)C(C)(C)C)c1 (centres unmarked),3.64
6,C/C=C(\C)C(=O)NCCN1C2=NC[C@@H](Cc3ccccc3)N2C[C@H]1Cc1ccc(O)cc1,12.8
7,COc1coc(C(O)CN)cc1=O (centres unmarked),4.57
8,COc1ccc(-c2cn(-c3ccc(SC(F)F)cc3)c3[n+]2CCC3)cc1OC.[Br-],-62.4
9,COc1ccc(Nc2nc(N)nc(CSC(=S)N3CCN(c4ccccc4)CC3)n2)cc1,14.1
10,COc1cc(C(O)CN)ccc1O.Cl (centres unmarked),3.21
11,CC1CCC/C=C/C2CC(O)CC2C(O)/C=C/C(=O)O1 (centres unmarked),-2.12
12,COc1ccc(N(C(=O)c2cccnc2)S(=O)(=O)c2cc(OC)ccc2OC)cc1,-21.8
13,CCOC(=O)C(=NCCCN(C)C)NNc1cc(C(F)(F)F)ccc1Cl,-18.5
14,CC(=O)Nc1sc(C)c(C)c1C(=O)OCC(=O)Nc1ccccc1,5.91
15,CC(Sc1nnc(-c2cccnc2)o1)C(=O)NC1CCCCC1 (centres unmarked),14.9
16,Cc1ccc(C(C(=O)NCc2ccccc2)N(C(=O)c2csnn2)c2cccc3ccccc23)o1 (centres unmarked),-13.2
17,Cc1ccc(S(=O)(=O)N(Cc2ccc(Cl)cc2)c2ccccc2C(=O)O)cc1,12.3
18,CCN(CC)Cc1c(C(=O)N/N=C/c2ccncc2)nnn1-c1nonc1N,-55.9
19,COc1ccc(OC)c(CCNC(=O)Cn2nc(C)c3c(C)n(-c4ccc(C)cc4)nc3c2=O)c1,-59
20,O=C1C2Sc3[nH]c(=O)sc3C(c3ccccc3)C2C(=O)N1c1ccccc1 (centres unmarked),-2.84
21,CCOc1ccc(CN2CCN(Cc3c[nH]c4ccccc34)CC2)cc1.O=C(O)C(=O)O,-84.4
22,N#Cc1ccc(NC(=O)CN2CCN(c3ccccn3)CC2)cc1,-71.9
23,COc1ccc(C(=O)C2CCCN(Cc3cccn3-c3nccs3)C2)cc1OC (centres unmarked),-82
